Test results taken from article PMC9911399, “Two distinct binding modes provide the RNA-binding protein RbFox with extraordinary sequence specificity”.
Changes are numbered by the printed parent chain; changes in the protein carry UniProt numbers. In all, about 16,000 sequences were measured (“ka relative to ugcaugu”: median about 0.096, highest 2% from about 0.35 on). This excerpt belongs to a sample that is enriched for the highest values.

B1: GGCUAUG (DNA:RNA)
RNA: GGGAGACCGGAAUUCAGAUUGUCCGGCUAUGUUAAAUCCCGUCGUAGCCACCA
DNA 1: CAATCTGAATTCCGGTCTCCC
DNA 2: TGGTGGCTACGACGGGATT
B2: UUGGUUA (DNA:RNA)
RNA: B1 RNA with G25U, G26U, C27G, U28G, A29U, G31A
DNA 1: CAATCTGAATTCCGGTCTCCC
DNA 2: TGGTGGCTACGACGGGATT
B3: AUGACAU (DNA:RNA)
RNA: GGGAGACCGGAAUUCAGAUUGUCCAUGACAUUUAAAUCCCGUCGUAGCCACCA
DNA 1: CAATCTGAATTCCGGTCTCCC
DNA 2: TGGTGGCTACGACGGGATT
B4: CAAGGUA (DNA:RNA)
RNA: B1 RNA with G25C, G26A, C27A, U28G, A29G, G31A
DNA 1: CAATCTGAATTCCGGTCTCCC
DNA 2: TGGTGGCTACGACGGGATT
B5: UCUUGCG (DNA:RNA)
RNA: B1 RNA with G25U, G26C, C27U, A29G, U30C
DNA 1: CAATCTGAATTCCGGTCTCCC
DNA 2: TGGTGGCTACGACGGGATT
B6: UCUAAUU (DNA:RNA)
RNA: B3 RNA with A25U, U26C, G27U, C29A, A30U
DNA 1: CAATCTGAATTCCGGTCTCCC
DNA 2: TGGTGGCTACGACGGGATT
B7: AUACAAA (DNA:RNA)
RNA: B3 RNA with G27A, A28C, C29A, U31A
DNA 1: CAATCTGAATTCCGGTCTCCC
DNA 2: TGGTGGCTACGACGGGATT
B8: GGAUCUA (DNA:RNA)
RNA: B1 RNA with C27A, A29C, G31A
DNA 1: CAATCTGAATTCCGGTCTCCC
DNA 2: TGGTGGCTACGACGGGATT
B9: GUCCCCG (DNA:RNA)
RNA: B1 RNA with G26U, U28C, A29C, U30C
DNA 1: CAATCTGAATTCCGGTCTCCC
DNA 2: TGGTGGCTACGACGGGATT
B10: UGUAUGU (DNA:RNA)
RNA: B3 RNA with A25U, U26G, G27U, C29U, A30G
DNA 1: CAATCTGAATTCCGGTCTCCC
DNA 2: TGGTGGCTACGACGGGATT
B11: UGUAGGU (DNA:RNA)
RNA: B3 RNA with A25U, U26G, G27U, C29G, A30G
DNA 1: CAATCTGAATTCCGGTCTCCC
DNA 2: TGGTGGCTACGACGGGATT
B12: GGUCAUC (DNA:RNA)
RNA: B1 RNA with C27U, U28C, G31C
DNA 1: CAATCTGAATTCCGGTCTCCC
DNA 2: TGGTGGCTACGACGGGATT
B13: GUCCUGU (DNA:RNA)
RNA: B3 RNA with A25G, G27C, A28C, C29U, A30G
DNA 1: CAATCTGAATTCCGGTCTCCC
DNA 2: TGGTGGCTACGACGGGATT
B14: CUGUGUA (DNA:RNA)
RNA: B3 RNA with A25C, A28U, C29G, A30U, U31A
DNA 1: CAATCTGAATTCCGGTCTCCC
DNA 2: TGGTGGCTACGACGGGATT
B15: CGCUAUG (DNA:RNA)
RNA: B1 RNA with G25C
DNA 1: CAATCTGAATTCCGGTCTCCC
DNA 2: TGGTGGCTACGACGGGATT
B16: UGCUAUC (DNA:RNA)
RNA: B1 RNA with G25U, G31C
DNA 1: CAATCTGAATTCCGGTCTCCC
DNA 2: TGGTGGCTACGACGGGATT
B17: GUCAUGU (DNA:RNA)
RNA: B3 RNA with A25G, G27C, C29U, A30G
DNA 1: CAATCTGAATTCCGGTCTCCC
DNA 2: TGGTGGCTACGACGGGATT
B18: UGCUAUG (DNA:RNA)
RNA: B1 RNA with G25U
DNA 1: CAATCTGAATTCCGGTCTCCC
DNA 2: TGGTGGCTACGACGGGATT
B19: CCCUGUA (DNA:RNA)
RNA: B1 RNA with G25C, G26C, A29G, G31A
DNA 1: CAATCTGAATTCCGGTCTCCC
DNA 2: TGGTGGCTACGACGGGATT
B20: CUGUAUG (DNA:RNA)
RNA: B1 RNA with G25C, G26U, C27G
DNA 1: CAATCTGAATTCCGGTCTCCC
DNA 2: TGGTGGCTACGACGGGATT
B21: GGUCAUG (DNA:RNA)
RNA: B1 RNA with C27U, U28C
DNA 1: CAATCTGAATTCCGGTCTCCC
DNA 2: TGGTGGCTACGACGGGATT

target: T1, RBFOX1 RRM RbFoxmut (Fox-RRM*) (Homo sapiens, UniProt Q9NWB1 109-208, R118D;E147R;N151S;E152T); experiment: EMSA; HiTS-Eq, 1 nM pool, 10 min; buffer printed only for the single-RNA assays: 10 mM Tris pH 7.5, 150 mM NaCl, 3.4 mM EDTA, 0.001% NP-40, 30 C; conditions: tags: His6 N-terminal (pET28a); label: 5' 32P
T1 sequence: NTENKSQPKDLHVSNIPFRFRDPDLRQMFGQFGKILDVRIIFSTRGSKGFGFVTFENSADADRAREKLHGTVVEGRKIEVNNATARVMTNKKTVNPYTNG
Outline: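 Purified wild-type or mutant RbFox RRM at increasing concentrations was equilibrated with 1 nM of 5′-radiolabelled RNA carrying 7 randomized nucleotides for 10 min in 50 µL. Unbound RNA was separated by 8% native PAGE and sequenced. Relative association constants came from read-count changes of each RNA species compared with the control reaction, normalised to the cognate motif.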

First: B1
Second: B2
The binding signal of the first is higher: 0.405 KA relative to UGCAUGU for the first, 0.155 KA relative to UGCAUGU for the second.

Compared with B3, B4 is higher in binding signal: 0.0668 KA relative to UGCAUGU for the first, 0.124 KA relative to UGCAUGU for the second.

First: B5
Second: B6
The binding signal of the first is higher: 0.168 KA relative to UGCAUGU for the first, 0.0829 KA relative to UGCAUGU for the second.

Compared with B7, B8 is higher in binding signal: 0.0876 KA relative to UGCAUGU for the first, 0.154 KA relative to UGCAUGU for the second.

Compared with B9, B10 is higher in binding signal: 0.0635 KA relative to UGCAUGU for the first, 0.914 KA relative to UGCAUGU for the second.

First: B11
Second: B12
The binding signal of the first is lower: 0.126 KA relative to UGCAUGU for the first, 0.152 KA relative to UGCAUGU for the second.

Compared with B13, B14 is higher in binding signal: 0.135 KA relative to UGCAUGU for the first, 0.281 KA relative to UGCAUGU for the second.

First: B15
Second: B16
The binding signal of the first is lower: 0.184 KA relative to UGCAUGU for the first, 0.255 KA relative to UGCAUGU for the second.

First: B17
Second: B18
The binding signal of the first is lower: 0.288 KA relative to UGCAUGU for the first, 0.863 KA relative to UGCAUGU for the second.

First: B19
Second: B20
The binding signal of the first is lower: 0.201 KA relative to UGCAUGU for the first, 1.11 KA relative to UGCAUGU for the second.

B21 was tested, and the binding signal was 0.512 KA relative to UGCAUGU.
